High-throughput results as filed in PubChem.
Only some compounds are listed: those with a hit (about 12% of all), similar ones and a draw of the others.
BAZ2B inh = blocks human BAZ2B. AlphaScreen BAZ2B-H3K14Ac peptide displacement. Potency, µM (doses to about 114 µM), without a hit: top-dose activity change, negative = inhibition, actives largely listed as inhibitors. actives 4.4% (n = 360,000). AID 504333; further: potency means the concentration at half of the fitted maximal effect; on the % scale 0 is the no-effect control and ±100 the full control effect; nearly all actives have a fitted effect of over 60% in size
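BAZ2B (50 nM) with biotin-H3(5-23)K14Ac peptide (50 nM) in PBS pH 7.4, 0.01% Tween-20, preformed 30 min, then compound 30 min at room temperature; top concentration 110uM. AlphaScreen streptavidin donor/nickel chelate acceptor beads (10 ug/mL final), 20 min dark, signal read.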
PLK1 PBD inh = blocks phosphopeptide binding to human PLK1 polo-box domain. actives 2.8% (n = 360,000). Potency, µM, for inactives: max response, negative = inhibition, usual class: inhibitors. Plk1 PBD binding of FITC phosphopeptide, fluorescence polarization; further: potency means the concentration at half of the fitted maximal effect; series mostly up to about 57 µM; on the % scale 0 is the no-effect control and ±100 the full control effect; nearly all actives have a fitted effect of over 65% in size
HP1b binding inh = HP1-beta chromodomain-methylated histone interaction inhibition. P83916. AlphaScreen HP1-beta / biotin-H3K9me3 peptide binding. Potency, µM (top dose mostly 114 µM), inactives show at the top dose activity change, negative = inhibition, most hits filed as inhibitors. actives 0.56% (n = 390,000). AID 540317; further: potency means the concentration at half of the fitted maximal effect; nearly all actives have a fitted effect of over 70% in size
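HP1-beta protein (50 nM final) preincubated 30 min at room temperature with biotinylated H3(1-18)K9me3 peptide (50 nM) in PBS pH 7.4, 0.01% Tween-20, then compound added for 30 min. AlphaScreen streptavidin donor/nickel chelate acceptor beads (10 ug/mL final), 30 min dark, luminescence read.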
PI5P4K alpha inh = inhibitors of human PI5P4K alpha; actives 1.2% (n = 330,000); max response, %; P48426; PI5P4Kalpha enzyme, ADP-Glo luminescence, 60 min; hits give low values; AID 652105; active means max response of -50% or lower; inconclusive means between -30% and -50%; inactive means -30% or higher; further: value at the top dose of about 77 µM; on the % scale 0 is the no-effect control and ±100 the full control effect
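Compounds were pin-transferred onto PI5P4Kalpha and substrate in HEPES pH 7.4 buffer with EGTA, CHAPS and 5% DMSO. ATP (5 microM final) started the reaction, which ran 60 minutes at room temperature before ADP-Glo detection.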
G9a inh = G9a (human) methyltransferase inhibition. Q96KQ7. G9a H3K9 monomethylation, AlphaScreen, 2 h. Potency, µM (titrated, usually from 102 µM), for inactives: at the highest dose activity, negative = inhibition, most hits filed as inhibitors. actives 8.8% (n = 350,000); further: potency means the concentration at half of the fitted maximal effect; on the % scale 0 is the no-effect control and ±100 the full control effect; nearly all actives have a fitted effect of over 75% in size
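Quantitative HTS format: methyltransferase activity on a biotin-tagged H3K9 peptide is measured by AlphaScreen, using a rabbit anti-monomethyl-H3K9 antibody with streptavidin donor and anti-IgG acceptor beads. Final levels are 20 nM enzyme, 500 nM peptide, 20 uM SAM; 2 h RT.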
JMJD2A Tudor = blocks the human JMJD2A Tudor domain; AlphaScreen JMJD2A-Tudor / H3K4me3 peptide binding; Potency, µM (top dose mostly 114 µM), for inactives: top-dose activity change, negative = inhibition, hits mostly inhibitors; actives 4.4% (n = 390,000); AID 504339; further: potency means the concentration at half of the fitted maximal effect; on the % scale 0 is the no-effect control and ±100 the full control effect; nearly all actives have a fitted effect of over 50% in size
Starred values were filed as active, the others as inactive; ? = inconclusive; nt = no result given; [ ] = remark or other dose. Unless noted, the call rests on the fitted dose curve; in most records, active means well fitted curve in the direction sought with a large enough effect; inconclusive means small, poorly fitted or top-dose-only effect, or another doubt; inactive means no such curve, though single readings can be large; an effect the other way counts as inactive or inconclusive.

SMILES	BAZ2B inh	PLK1 PBD inh	HP1b binding inh	PI5P4K alpha inh	G9a inh	JMJD2A Tudor
CC1CN(C(=O)c2cc(S(=O)(=O)N3CCCCC3)ccc2Cl)CC(C)O1 (stereo not drawn)	-3%	3%	53%	1	?	-4%
COC(=O)c1cc(Br)c(=O)n(CCN2CCCCC2)c1	-1%	2%	14%	-1	-4%[59 µM]	-15%
Cc1cccc(-c2nc3c(c(SCC(=O)N4CCOCC4)n2)Cc2c(CO)cnc(C)c2O3)c1	?	-26%	37%	-5	45µM*	?
COc1cc2ncnc(NCc3ccc4c(c3)OCO4)c2cc1OC	-9%	-9%	47%	-3	11%[12.7 µM]	-14%
Cc1ccc(S(=O)(=O)c2nc(S(=O)(=O)c3ccc(C)cc3)c(NCCCOC(C)C)s2)cc1	-11%	nt	29%	nt	?	-14%
COc1ccc(CNC(=O)CNC(C)c2ccc(F)cc2)cc1 (stereo not drawn)	56µM*	4%	45µM*	-2	14%	20µM*
C#CCOCCOCCOCCNc1nc(N2CCN(C(=O)[C@H](CCC(=O)O)n3cc(C(N)[C@H](C)CC)nn3)CC2)nc(N2CCN(C(=O)[C@H](Cc3ccc(O)cc3)n3cc(C(N)[C@H](C)CC)nn3)CC2)n1 (stereo partly drawn)	50µM*	-14%	76%	-9	-130%[59 µM]	40µM*
Cc1cc(C2=NNC(=NC3CC3)SC2)c(C)n1-c1ccccc1	?	-24%	-14%	-12	28µM*	?
COc1ccc(Cl)cc1NC(=S)NCCc1c[nH]c2ccccc12	40µM*	-1%	-23%	nt	?	50µM*
Cc1ccc(NC(=O)CSCC(=O)Nc2ccc(N3CCOCC3)cc2N2CCOCC2)cc1	9%	-7%	7%	-10	50µM*	-19%
C=C1N(C)c2cc([N+](=O)[O-])c(N)cc2C1(C)C	45µM*	?	?	-20	32µM*	?
C/C(N)=C(/C#N)C(=O)CSc1nc2cc(Cl)ccc2s1	-10%	?	10%	nt	14µM*	-19%
COC(=O)C1CCN(C(=O)CCCOc2ccccc2)CC1	0%	?	-6%	2	0%[59 µM]	-26%[57.1 µM]
O=C(Cn1nc2c(cc1=O)CCCC2)NCc1ccccc1	2%	nt	25%[57 µM]	nt	11%[59 µM]	-3%
COc1ccccc1CN1CCCC2(CCN(C(=O)c3cc(C(F)(F)F)cc(C(F)(F)F)c3)CC2)C1	nt	nt	nt	nt	-7%[12.7 µM]	nt
O=C(CCN1CCOCC1)c1ccccc1	2%	?	37%	nt	45µM*	-8%
Cc1ccc(C(=O)N[C@H](C(=O)N2CCN(c3ccccc3F)CC2)C(C)C)cc1	2%	-6%	23%	1	10%	-16%
c1ccc(CCNc2cc(-c3ccc4ccccc4c3)nc3ccnn23)nc1	nt	-3%	nt	-10	nt	nt
CCCC[C@]12Cc3cc(C#N)ccc3C(O1)c1c(cc(C)n(Cc3ccccc3)c1=O)O2	-20%[22.9 µM]	nt	nt	nt	8%[2.33 µM]	nt
CC(NC(=O)C1CCN(S(=O)(=O)c2ccc3nc4c(c(C(=O)O)c3c2)CCCC4)CC1)c1ccccc1 (stereo not drawn)	-28%	-9%	20%	-2	40µM*	-9%
Cc1ccc(CSc2nnc(SCC(=O)N/N=C/C=C/c3ccco3)s2)cc1	50µM*	-11%	5%	?	?	-13%
COc1cc2c(cc1OC)[C@@H]1O[C@](CCCCN3C(=O)c4ccccc4C3=O)(C2)Oc2cc(C)n(-c3ccccc3)c(=O)c21	9%[22.9 µM]	nt	nt	nt	nt	nt
CCN1CCN(c2ccc(S(=O)(=O)N3CCCCC3)cc2NC(=O)Cc2ccccc2F)CC1	7%	-6%	1%	-2	?	-30%
CC(C)Oc1ccc(S(=O)(=O)N2CCOCC2)cc1NC(=O)c1cc([N+](=O)[O-])ccc1N1CCOCC1	1%	-6%	-8%	4	16%[0.501 µM]	-30%
Nc1cccc(Nc2ccccc2)c1	?	0%	1%	7	nt	-12%
N#C/C(=C/C1=C(N2CCOCC2)C(=C/c2cccc([N+](=O)[O-])c2)/CC1)C(=O)Nc1ccccc1F	nt	4%	?	-10	nt	?
CC(=O)Nc1ccc(N2Cc3ccccc3C2)cc1	79µM*	-29%	5%	-1	nt	-33%
